Reference: PubChem BioAssay (NCI)
The panel holds about 83,000 compounds, 20% with a hit somewhere; the sample as a whole holds those more often.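 Percent growth is the endpoint: 0 to 100 indicates growth inhibition (40 means 60% inhibition), 0 means no net growth, and negative values indicate cell death.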 Active and inactive are the calls of the source. Rule for the calls: active = growth percent below 10; inactive = the rest.

The compounds below were run on HCT-116 colon (assay: NCI-60 one-dose screen, 48 h (100 = growth as untreated, 0 = no growth, -100 = all killed)). Details: 10 µM unless noted.

SMILES	growth
NCCNc1nc(Nc2ccc(-c3nc4ccccc4[nH]3)cc2)c2cn[nH]c2n1	14.9% (inactive)
Clc1ccc2c(NCCCCNc3nc(N4CCCCC4)nc4ccccc34)ccnc2c1	-17.7% (active)
Cc1cc(C)nc(SC2=C(Nc3ccc(C)c(Cl)c3)C(=O)N(Cc3ccccc3)C2=O)n1	42.9% [30 µM] (inactive)
O=c1c(F)cn(Cc2ccccc2CCl)c(=O)n1Cc1ccccc1CCl	-56.9% (active)
C=CC(=O)Nc1cccc(Nc2nc(SC)nc(-c3cccc([N+](=O)[O-])c3)c2C#N)c1	19.8% (inactive)
COc1ccc(C(=O)COc2cccc(/C=C3\CSc4ccccc4C3=O)c2)cc1	-87.5% (active)
CC(O)CN(CC(C)O)c1ccc2c(c1)Cc1cc([N+](=O)[O-])ccc1-2 (stereo not drawn)	89.6% (inactive)
CCOC(=O)c1sc(Nc2ccc(Cl)cc2)nc1C	5.31% (active)
CC/C=C\C[C@H]1C/C=C2/C(=O)C=C[C@H]2C/C=C\CCCC(=O)O1	-41.9% (active)
O=C1CC[C@H](c2ccc(O)c3c2C(=O)[C@@H]2O[C@@H]2C3=O)c2cccc(O)c21	5.4% (active)
O=C(Cc1ccc(/C=C/C(=O)c2ncc[nH]2)cc1)Nc1ccccc1	44.2% (inactive)
Cc1cc(C)nc(SC2=C(Nc3cccc(Cl)c3C)C(=O)N(Cc3ccccc3)C2=O)n1	44.1% [30 µM] (inactive)
CSc1ccc(SC2c3ccc(C)cc3Oc3nc(N)c(C#N)c(N)c32)cc1 (stereo not drawn)	-83.3% (active)
C(=C\c1nccc2c1[nH]c1ccccc12)/c1ccccc1	21.5% (inactive)
CCCSc1ccc2nc(NC(=O)OC)[nH]c2c1	15.5% (inactive)
CCCc1cc(=O)n2c(C(=O)Nc3ccc(F)cc3)c(C(=O)Nc3ccc(F)cc3)sc2n1	38.1% [30 µM] (inactive)
COc1ccccc1Nc1nc(-c2cc3cccc(C(F)(F)F)c3oc2=O)cs1	2.41% (active)
O=Nc1c(O)c(Cl)cc2ccccc12	31.5% (inactive)
CCC([N+](=O)[O-])S(=O)(=O)c1ccc(C)cc1 (stereo not drawn)	98.7% (inactive)
Clc1ccc2c(NCCNc3nc(N4CCCCC4)nc4ccccc34)ccnc2c1	-25.4% (active)

SMILES	growth
CC(C)(CCCN=C(N)Nc1ccc(Cl)cc1)c1ccc(F)cc1	28.6% (inactive)
CCCOc1ccc2nc(NC(=O)OC)[nH]c2c1	9.34% (active)
O=C(COc1cccc(/C=C2\CSc3ccccc3C2=O)c1)Nc1nccs1	-21% (active)
O=C(COc1cccc(/C=C2\COc3ccc(Cl)cc3C2=O)c1)c1ccc(Cl)cc1	31.1% (inactive)
Cc1cn2c(/C=C3/C(=O)Nc4c3ccc3ccccc43)c(C(F)(F)F)nc2s1	30.6% (inactive)
O=C1/C(=C/c2ccccc2O)N=C2SCCCN12	95.5% (inactive)
COc1cc2c(cc1-c1c(C)noc1C)ncc1nc(C3CCCCC3)n([C@H](C)COC(F)F)c12	28.4% (inactive)
COc1cccc(-c2nc(SCC(=O)Nc3ccc(C(=O)/C=C/c4ccc(OC)c(OC)c4)cc3)[nH]c(=O)c2C#N)c1	77.7% (inactive)
CC(C)n1c(/C=C/[C@@H](O)C[C@@H](O)CC(=O)O)c(-c2ccc(F)cc2)c2ccccc21	22.1% (inactive)
O=c1oc2c(C(F)(F)F)cccc2cc1-c1csc(Nc2ccc(OCCF)cc2)n1	-26.3% (active)
Cc1nc(Nc2ccc(F)c(Cl)c2)sc1C(=O)O	8.02% (active)
CCOc1nc(-c2ccccc2)cc2c(O)c(C(=O)O)[nH]c(=O)c12	105% (inactive)
Cc1cc2c3ccccc3ccc2[n+]2ccccc12	43.5% (inactive)
Cc1oc(-c2ccc(Cl)cc2Cl)cc1C(=O)Nc1nccs1	67.2% (inactive)
CC/C=C\C[C@H](O)C/C=C1/C(=O)C=C[C@@]1(C)C/C=C\CCCC(=O)OC	94% (inactive)
COc1ccc(C(=O)COc2ccc(/C=C3\COc4ccc(OC)cc4C3=O)cc2)cc1	64% (inactive)
CC[C@@H]1O[C@H](O[C@@H](c2cnc[nH]2)[C@H](NC(=O)c2nc([C@H](CC(N)=O)NC[C@@H](N)C(N)=O)nc(N)c2C)C(=O)N[C@H](C)[C@H](O)[C@H](C)C(=O)N[C@@H](C(=O)NCCc2nc(-c3nc(C(=O)NCCCCN=C(N)N)cs3)cs2)[C@@H](C)O)[C@H](O[C@@H]2O[C@H](CO)[C@H](O)[C@H](OC(N)=O)[C@@H]2O)[C@H](C)[C@@H]1C	37% (inactive)
CN1CCN(c2ccc3nc(-c4ccc(OCCCCN5CCN(CCCCN6C(=O)c7cccc8cccc(c78)C6=O)CC5)cc4)[nH]c3c2)CC1	45.9% (inactive)
O=C1c2c(O)cc(O)cc2-c2c(-c3ccc(O)cc3)oc3cc(O)cc1c23	32.5% (inactive)

The compounds below were run on HCC-2998 colon in the same assay as above. Details: 10 µM unless noted.

SMILES	growth
Clc1ccc2c(NCCCCNc3nc(N4CCCCC4)nc4ccccc34)ccnc2c1	-16.5% (active)
C=CC(=O)Nc1cccc(Nc2nc(SC)nc(-c3cccc([N+](=O)[O-])c3)c2C#N)c1	48.2% (inactive)
CC(O)CN(CC(C)O)c1ccc2c(c1)Cc1cc([N+](=O)[O-])ccc1-2 (stereo not drawn)	95.1% (inactive)
O=C1CC[C@H](c2ccc(O)c3c2C(=O)[C@@H]2O[C@@H]2C3=O)c2cccc(O)c21	101% (inactive)
O=C(Cc1ccc(/C=C/C(=O)c2ncc[nH]2)cc1)Nc1ccccc1	90.4% (inactive)
CSc1ccc(SC2c3ccc(C)cc3Oc3nc(N)c(C#N)c(N)c32)cc1 (stereo not drawn)	-88.2% (active)
CCCSc1ccc2nc(NC(=O)OC)[nH]c2c1	-4.45% (active)
O=Nc1c(O)c(Cl)cc2ccccc12	115% (inactive)
CCC([N+](=O)[O-])S(=O)(=O)c1ccc(C)cc1 (stereo not drawn)	64.5% (inactive)
Clc1ccc2c(NCCNc3nc(N4CCCCC4)nc4ccccc34)ccnc2c1	10.6% (inactive)
CCCOc1ccc2nc(NC(=O)OC)[nH]c2c1	-14% (active)
O=C(COc1cccc(/C=C2\CSc3ccccc3C2=O)c1)Nc1nccs1	100% (inactive)
O=C(COc1cccc(/C=C2\COc3ccc(Cl)cc3C2=O)c1)c1ccc(Cl)cc1	129% (inactive)
Cc1cn2c(/C=C3/C(=O)Nc4c3ccc3ccccc43)c(C(F)(F)F)nc2s1	46.6% (inactive)
COc1cc2c(cc1-c1c(C)noc1C)ncc1nc(C3CCCCC3)n([C@H](C)COC(F)F)c12	43.7% (inactive)
CC(C)n1c(/C=C/[C@@H](O)C[C@@H](O)CC(=O)O)c(-c2ccc(F)cc2)c2ccccc21	77.7% (inactive)
Cc1cc2c3ccccc3ccc2[n+]2ccccc12	47% (inactive)
Cc1oc(-c2ccc(Cl)cc2Cl)cc1C(=O)Nc1nccs1	109% (inactive)
CC[C@@H]1O[C@H](O[C@@H](c2cnc[nH]2)[C@H](NC(=O)c2nc([C@H](CC(N)=O)NC[C@@H](N)C(N)=O)nc(N)c2C)C(=O)N[C@H](C)[C@H](O)[C@H](C)C(=O)N[C@@H](C(=O)NCCc2nc(-c3nc(C(=O)NCCCCN=C(N)N)cs3)cs2)[C@@H](C)O)[C@H](O[C@@H]2O[C@H](CO)[C@H](O)[C@H](OC(N)=O)[C@@H]2O)[C@H](C)[C@@H]1C	69.7% (inactive)
